Bioassay records deposited in PubChem BioAssay by several laboratories.
M1 ag: activates the M1 muscarinic receptor; CHO-M1 cells, Fluo-4 calcium fluorescence, agonist mode; hits give high values; B-score at 10 µM; hit rate 3% among 64,000; AID 626;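 active means fluorescence rise, raw or as B-score row- and column-corrected plate score, outside the 99.7% band of its plate's samples, either direction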
M1 antagonist: antagonists of rat M1 muscarinic receptor; AID 628; B-score at 10 µM; P08482; hit rate 3.4% among 64,000; CHO-M1 cells, Fluo-4 calcium, ACh EC80 antagonist mode; hits give low values;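 active means calcium fluorescence response, raw or row-and-column corrected B-score, differing from the plate sample mean either way at a set confidence level, mostly lower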
PTK2B oligo ant: antagonists of human Pyk2 oligomerization | Q14289 | Q293 cells, Pyk2 FERM NanoBiT luminescence; hits give low values | z-score (the deposit names both 25 µM and 10 µM) | hit rate 0.83% among 99,000 | AID 1347419;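 active means Z-score of -3 or lower, scaled per plate to the spread of control and sample wells; inactive means z-score above -3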;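 further: negative z-score means lost luminescence so less FERM oligomerization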
Target sequence (Q14289 whole entry, looked up): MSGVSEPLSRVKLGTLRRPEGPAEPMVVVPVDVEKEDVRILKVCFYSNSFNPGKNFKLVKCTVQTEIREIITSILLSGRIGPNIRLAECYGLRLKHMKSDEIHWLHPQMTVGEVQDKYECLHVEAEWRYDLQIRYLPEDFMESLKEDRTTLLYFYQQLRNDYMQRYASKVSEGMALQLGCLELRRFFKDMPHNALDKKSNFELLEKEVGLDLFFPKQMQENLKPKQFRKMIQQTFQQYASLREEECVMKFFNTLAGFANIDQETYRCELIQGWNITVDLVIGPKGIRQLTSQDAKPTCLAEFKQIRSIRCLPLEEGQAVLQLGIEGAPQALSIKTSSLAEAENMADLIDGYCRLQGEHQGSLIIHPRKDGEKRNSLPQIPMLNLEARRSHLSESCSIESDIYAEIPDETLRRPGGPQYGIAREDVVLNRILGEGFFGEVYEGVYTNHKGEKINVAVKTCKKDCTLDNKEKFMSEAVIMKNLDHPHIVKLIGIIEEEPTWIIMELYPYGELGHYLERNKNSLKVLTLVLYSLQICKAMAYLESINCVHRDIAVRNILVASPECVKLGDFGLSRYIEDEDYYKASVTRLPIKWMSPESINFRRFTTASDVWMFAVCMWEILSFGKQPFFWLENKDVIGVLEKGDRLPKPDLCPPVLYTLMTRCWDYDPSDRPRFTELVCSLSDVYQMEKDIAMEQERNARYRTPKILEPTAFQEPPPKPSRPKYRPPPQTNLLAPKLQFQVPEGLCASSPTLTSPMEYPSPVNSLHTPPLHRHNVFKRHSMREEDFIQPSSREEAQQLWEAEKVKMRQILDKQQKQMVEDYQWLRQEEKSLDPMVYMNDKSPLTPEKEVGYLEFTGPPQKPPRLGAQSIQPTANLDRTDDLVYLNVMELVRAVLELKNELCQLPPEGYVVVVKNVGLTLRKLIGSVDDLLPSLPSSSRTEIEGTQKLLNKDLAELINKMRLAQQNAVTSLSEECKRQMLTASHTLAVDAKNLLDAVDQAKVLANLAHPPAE
Cav32 inh: inhibitors of human Cav3.2 T-type calcium channel; Cav3.2-expressing cells, Fluo-4 calcium fluorescence FDSS; hits give low values; O95180; B-score at 10 µM; hit rate 4% among 100,000;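 active means single-dose well whose peak fluorescence ratio is a statistical outlier from its plate by either plate-standardised score or position-corrected B-score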
* = called active by the depositor. Only some compounds are listed: those with a hit (about 7.1% of all), similar ones and a draw of the others.

CCCCn1c2nc3ccccc3nc2c2c(=O)n(C(C)CC)cnc21 (centres undefined) was read as M1 ag 0.445, M1 antagonist -1.58, PTK2B oligo ant -3.08* and Cav32 inh 0.0924.
`CC(C)(C)N1[C@@H](CC(=O)O)c2cc(C(F)(F)F)ccc2S1(=O)=O` gave Cav32 inh 2.35.
For O=C1CN(C(=O)c2ccc(Br)o2)C(c2ccccc2)c2cc(Cl)ccc2N1 (centres undefined) the results were M1 ag 0.321, M1 antagonist 0.00571 and Cav32 inh -4.46*.
`Cc1ccccc1N1CCN(S(=O)(=O)c2ccccc2)CC1` gave PTK2B oligo ant -3.08* and Cav32 inh -4.62*.
CC1CCN(S(=O)(=O)c2cn(CC(=O)N3CC(C)CC(C)C3)c(=O)c3ccccc23)CC1 (centres undefined) was read as PTK2B oligo ant 0.67.
`Cc1ccc(C)c(NC(=S)NNC(=O)c2csc3c2CCC(C)C3)c1` (centres undefined) gave PTK2B oligo ant 0.26 and Cav32 inh -5.39*.
For CCCn1c(Cc2ccccc2)n[nH]c1=S the results were PTK2B oligo ant 0.86 and Cav32 inh 0.335.
CC(=O)C1=C(O)C(=O)N(CCNCCO)C1c1ccccc1 (centres undefined) was read as PTK2B oligo ant -0.08 and Cav32 inh 0.741.
For O=C(Nc1ccc2c(c1)C(=O)N(CC1CCCO1)C2=O)c1cccc(Br)c1 (centres undefined) the results were PTK2B oligo ant -3.15* and Cav32 inh -2.66*.
For O=C(NCc1ccc(Cl)cc1)C(=O)NCC1OCCN1S(=O)(=O)c1cccs1 (centres undefined) the results were Cav32 inh -5.97*.
For CC1=C(C(=O)OCc2ccc3c(c2)OCO3)C(c2ccccc2OCc2ccccc2)NC(=O)N1 (centres undefined) the results were PTK2B oligo ant -3.23* and Cav32 inh -3.44.
Screening O=C(Nc1nnc(C2CC2)s1)C1Cc2ccccc2CN1S(=O)(=O)c1ccccc1F (centres undefined) returned PTK2B oligo ant -3.73* and Cav32 inh -1.88.
`NC(=O)C1CCN(C(=O)/C=C/c2ccco2)CC1` gave PTK2B oligo ant 0.24.
Screening O=C(COC(=O)CNC(=O)c1ccccc1)Nc1nc(-c2ccccc2)cs1 returned PTK2B oligo ant 0.54.
`COc1ccc(NC(=O)C2CCCCN2N)cc1OCC(C)C` (centres undefined) gave PTK2B oligo ant 0.06 and Cav32 inh 0.87.
Screening Cc1cc(NC(=O)CN2CCCCC2C)no1 (centres undefined) returned PTK2B oligo ant 1.66 and Cav32 inh -0.11.
For COc1ccc2nc3oc(C(=O)N4CCCCC4)cc3cc2c1 the results were M1 ag -0.161, M1 antagonist 0.0856, PTK2B oligo ant -0.56 and Cav32 inh 0.409.
`Cc1ccc(-c2nnn(CC(=O)N(c3ccc(F)cc3)C(C(=O)NC3CCCC3)c3ccco3)n2)o1` (centres undefined) gave M1 ag 0.0772, M1 antagonist -0.0123, PTK2B oligo ant -0.01 and Cav32 inh 0.04.
Cc1ccc2c(c1)[nH]c1c(N3CCN(Cc4ccc5c(c4)OCO5)CC3)ncnc12 was read as M1 ag 3.35* and M1 antagonist -2.03.
For Cn1cccc1Cc1nnc(SCC(=O)Nc2ccccc2F)n1-c1ccc(F)cc1 the results were M1 ag -0.0136, M1 antagonist 0.0748 and Cav32 inh -2.43.
For O=C(O)c1ccc(S(=O)(=O)N2CCCCCC2)cc1 the results were PTK2B oligo ant 0.56 and Cav32 inh 0.0657.
Screening COc1cc(C(=O)OCC(=O)Nc2c(F)c(F)c(F)c(F)c2F)cc(OC)c1OC returned M1 ag -1.6, M1 antagonist -0.0872, PTK2B oligo ant 1.43 and Cav32 inh 0.346.
Screening CC(C)Nc1nc(NC(C)C)nc(N(C#N)CCOc2ccc(Cl)cc2Cl)n1 returned PTK2B oligo ant -2.5 and Cav32 inh -5.03*.
CCN(Cc1ccccc1)S(=O)(=O)c1ccc(C(=O)Nc2nnc(C3CC3)o2)cc1 was read as M1 ag 0.176, M1 antagonist 0.53 and Cav32 inh -5.6*.
O=C(NCC(c1cccnc1)N1CCN(c2ccccc2F)CC1)OCc1ccccc1 (centres undefined) was read as M1 ag 2.02, M1 antagonist -0.621, PTK2B oligo ant -3.15* and Cav32 inh -3.21.
Cc1ccc(C(C(=O)NC2CCCCC2)N(Cc2ccco2)C(=O)Cc2c[nH]c3ccccc23)o1 (centres undefined) was read as PTK2B oligo ant 1.12 and Cav32 inh -10*.
`N#CCC(=O)N/N=C/c1ccc(Sc2nc3ccccc3s2)o1` gave PTK2B oligo ant -0.3 and Cav32 inh -5.28*.
CCCOc1ccccc1N/C(=N/c1nc(C)cc(C)n1)NC(=O)COc1ccc(OC)cc1 was read as PTK2B oligo ant -1.07 and Cav32 inh -4.96*.
For Cc1ccc(S(=O)(=O)CC2CSc3nc4ccccc4n32)cc1 (centres undefined) the results were PTK2B oligo ant -0.86 and Cav32 inh -0.868.
CC1CN(c2nc3ccccc3nc2C(C#N)C(=O)NCc2ccc3c(c2)OCO3)CC(C)O1 (centres undefined) was read as M1 ag 9.84*, M1 antagonist -0.541, PTK2B oligo ant 0.13 and Cav32 inh -7.88*.
For CC(C)NC(=S)N/N=C1\CCCCC1C1CCCCC1 (centres undefined) the results were PTK2B oligo ant 1.4.
CC1=CC(C)(C)N2C(=O)C3(SCC(=O)N3c3ccc(O)cc3)c3cc(C)cc1c32 (centres undefined) was read as M1 ag -1.16, M1 antagonist 0.549, PTK2B oligo ant -2.32 and Cav32 inh -7.43*.
For CC(=O)Nc1sc2c(c1C(c1ccc(F)cc1)N1CCOCC1)CCCC2 (centres undefined) the results were PTK2B oligo ant -1.87 and Cav32 inh -7.15*.
O=[N+]([O-])c1ccc(N2N=C(c3ccco3)CC2c2ccccc2)cc1 (centres undefined) was read as PTK2B oligo ant -0.14 and Cav32 inh -5.01*.
Screening Cc1ccc2cc(C#N)c(SCC(=O)N3CCCc4ccccc43)nc2c1C returned PTK2B oligo ant 0.06.
Oc1ccc(C(c2nnnn2C2CCCC2)N2CCc3ccccc3C2)cc1 (centres undefined) was read as M1 ag 0.00862, M1 antagonist -0.396, PTK2B oligo ant -0.2 and Cav32 inh -6.89*.
COCCn1nnnc1C(c1ccc(OC)cc1OC)N1CCN(c2ccccc2)CC1 (centres undefined) was read as M1 ag -0.72, M1 antagonist -0.214 and PTK2B oligo ant -4.11*.
Screening Cc1ccc(S(=O)(=O)N2CCOCC2)cc1C(=O)N1c2ccccc2Sc2ccccc21 returned PTK2B oligo ant -1.12 and Cav32 inh -4.18*.
CCOC(=O)C1=C(CSc2nc3c(cc2C#N)CCC3)OC(N)=C(C#N)C1c1ccccc1 (centres undefined) was read as M1 ag 1.22, M1 antagonist -0.254, PTK2B oligo ant -0.12 and Cav32 inh -5.12*.
